The values that follow come from PubChem BioAssay AID1259417 (TB Discovery Research, Infectious Disease Research Institute, 2018).

This assay is described as follows: M. tuberculosis growth inhibition, HTS (AID 1259417).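 Further: bacteria grown with compound for 5 days at 37 °C.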 To be noted: stronger effect = higher value, concentration not given here.
Setting [1] is: M. tuberculosis DsRed fluorescence growth inhibition.
[2] abbreviates: M. tuberculosis growth inhibition.

Broadly, the inhibition is the change of the read-out against control, counted positive when it falls.

SMILES strings stand for the structures. The campaign covered roughly 1,100 compounds. About 760 (69%) were called active. How the calls were made is not given here. So high a share suggests a set chosen from earlier hits. This is one part of the list.

In the case of `COC(=O)c1c(NC(=O)c2cc(OC)cc(OC)c2)sc2c1C(C(=O)OC)CC2` (configuration not stated), the inhibition under setting [1] was -0.558% (inactive) and the inhibition under setting [2] was found to be -13.8%.

Turning to `CCOC(=O)CSc1ncnc2c1cnn2-c1ccc(C)cc1C`, the inhibition is, setting by setting: under setting [1], 39.4% (active); under setting [2], 77.1%.

Regarding `Cc1c(Cl)cccc1NC(=O)c1ccc(OC(C)C(=O)OC2CCCCC2)cc1` (configuration not stated), the inhibition was 38.3% (active) under setting [1] and 74.3% under setting [2].

For `CCOC(=O)COc1ccc2c(=O)c(Oc3cnn(-c4ccccc4)c3)c(C)oc2c1`, the inhibition is 79% (active) under setting [1] and 94.4% under setting [2].

`COc1ccc(SN=C2C(C)=CC(=O)C=C2C)cc1`: the inhibition was 5.38% (inactive) under setting [1] and 20% under setting [2].

Regarding `CCC(C(=O)Nc1ccc(CC(=O)OC)cc1)c1ccccc1` (configuration not stated), the inhibition is 70.5% (active) under setting [1] and 93.3% under setting [2].

`O=C(Nc1ccccc1Br)c1ccc([N+](=O)[O-])o1`: the inhibition by setting is: under setting [1], 64% (active); under setting [2], 42.2%.

In the case of `O=C(CSc1n[nH]c(-c2ccc(Cl)cc2)n1)Nc1ccc(F)c(Cl)c1`, the inhibition is, setting by setting: under setting [1], -0.872% (inactive); under setting [2], -10.5%.

In the case of `Cc1cccc2sc(NNC(=O)c3cc4ccccc4oc3=O)nc12`, the inhibition was 47.1% (active) under setting [1] and 89% under setting [2].

With `CCc1c(C)sc(NC(=O)c2c(F)c(F)c(F)c(F)c2F)c1C(=O)OC(C)C`, the inhibition under setting [1] was 98.2% (active) and the inhibition under setting [2] stood at 95.8%.

Consider `CCOc1ccc(Nc2nc(-c3ccccn3)cs2)cc1`, for which the inhibition is 89.5% (active) under setting [1] and 92% under setting [2].

As to `CCCCOc1cccc(C(=O)Nc2nnc(-c3ccc(C)cc3C)o2)c1`, the inhibition under setting [1] was 92.2% (active) and the inhibition under setting [2] came to 77.5%.

Consider `CCOC(=O)COc1cc2c3c(c(=O)oc2cc1C)CCCC3`, for which the inhibition by setting is: under setting [1], 43% (active); under setting [2], 89.3%.

As to `Cc1cccc(OCC(O)CN2CCN(CCN3C(=O)c4cccc5cccc(c45)C3=O)CC2)c1C` (configuration not stated), the inhibition under setting [1] is 3.21% (inactive) and the inhibition under setting [2] is -19.3%.

On to `O=C(c1ccco1)N(CCCn1ccnc1)c1nc2ccc(Br)cc2s1`, for which the inhibition was 98.9% (active) under setting [1] and 98.4% under setting [2].

Take `O=C1c2cccc3cccc(c23)C(=O)N1CCN1CCN(CC(O)COc2ccccc2Cl)CC1` (configuration not stated): the inhibition reads like this: under setting [1], -4.11% (inactive); under setting [2], -8.38%.

For `COc1cccc(OC)c1C(=O)Nc1ccc(Cl)c(-c2nc3ccccc3s2)c1`, the inhibition reads like this: under setting [1], 72.8% (active); under setting [2], 62.9%.

Take `CSc1ccc2nc(Nc3nc4ccc(NC(C)=O)cc4s3)sc2c1`: the inhibition under setting [1] is 2.19% (inactive) and the inhibition under setting [2] was 1.87%.

In the case of `Cc1ccn2c(-c3csc(Nc4ccccn4)n3)c(C)nc2c1`, the inhibition was 98.9% (active) under setting [1] and 100% under setting [2].

As to `CCC(C)(C)c1ccc(OCCCn2ccnc2)cc1`, the inhibition reads like this: under setting [1], 100% (active); under setting [2], 99.6%.

Regarding `COCCCNC(=O)c1c(NC(=O)c2ccc(C(C)(C)C)cc2)sc2c1CCCC2`, the inhibition by setting is: under setting [1], 15.2% (inactive); under setting [2], -1.37%.

As for `O=C1Nc2ccccc2/C1=N/N=C/C1=C(N2CCOCC2)C(=C\c2ccccc2)/CC1`, the inhibition under setting [1] was -1.05% (inactive) and the inhibition under setting [2] is -11.8%.

On to `CCc1nc2ccccc2n1CC(O)COc1ccc(I)cc1` (configuration not stated), for which the inhibition under setting [1] is 99.5% (active) and the inhibition under setting [2] stood at 100%.

For `CCOC(=O)CSCC(=O)Nc1c(C(=O)C2CC2)oc2ccccc12`, the inhibition reads like this: under setting [1], 27.6% (active); under setting [2], 48.3%.

With `CC(=O)Nc1nc2ccccc2n1CCOc1ccccc1`, the inhibition was 93% (active) under setting [1] and 92.9% under setting [2].

Take `O=C(Nc1nc2c(s1)CCCC2)c1ccc(Br)s1`: the inhibition reads like this: under setting [1], 42.7% (active); under setting [2], 18.9%.

With `Nc1ccccc1NCCOc1ccccc1`, the inhibition was 98.3% (active) under setting [1] and 98.7% under setting [2].

In the case of `O=C(C=Cc1cccs1)N1CCN(Cc2ccc3c(c2)OCO3)CC1`, the inhibition under setting [1] was 99.4% (active) and the inhibition under setting [2] turned out to be 100%.

`Cc1ccc2nc(/C(C#N)=C/c3c[nH]c4ccc(Br)cc34)[nH]c2c1`: the inhibition is 19.3% (inactive) under setting [1] and 22.8% under setting [2].

For `Fc1ccc(Nc2nc(-c3ccccn3)cs2)cc1`, the inhibition is, setting by setting: under setting [1], 93.9% (active); under setting [2], 94.1%.

Turning to `C/C=C/c1ccc(OCC(=O)OCc2csc(Nc3ccc(C)cc3)n2)c(OC)c1`, the inhibition runs as follows: under setting [1], 0.924% (active); under setting [2], 37.2%.

Take `O=C(NC1CCCCC1)N1CCN(Cc2ccc3c(c2)OCO3)CC1`: the inhibition was 99.4% (active) under setting [1] and 100% under setting [2].

Consider `COc1cccc(-c2csc(N3CCN(C(=O)NC45CC6CC(CC(C6)C4)C5)CC3)n2)c1`, for which the inhibition runs as follows: under setting [1], 3.33% (inactive); under setting [2], -30.6%.

Take `Oc1ccc(-c2nc3cc4ccccc4cc3nc2-c2ccccc2)cc1`: the inhibition reads like this: under setting [1], 19.6% (active); under setting [2], 37.8%.

Turning to `CCc1cc(C(=O)OC)c(NC(=S)NCc2ccc(Cl)c(Cl)c2)s1`, the inhibition was 96.8% (active) under setting [1] and 88.4% under setting [2].

As to `Clc1ccc(OCc2ccccc2Cl)c(CNC2CCCCC2)c1`, the inhibition reads like this: under setting [1], 99.2% (active); under setting [2], 99.3%.

On to `O=C(Nc1nnc(-c2ccco2)o1)c1cccs1`, for which the inhibition is 17.8% (active) under setting [1] and 40.1% under setting [2].

Consider `CCOc1ccc(NC(=O)CSc2nnc(-c3ccccc3Cl)o2)cc1`, for which the inhibition is 13.5% (inactive) under setting [1] and -1.29% under setting [2].

As to `CC(NS(=O)(=O)c1cccc(Cl)c1)C(=O)Nc1ccc(Br)cc1F` (configuration not stated), the inhibition is 11.5% (inactive) under setting [1] and 13.5% under setting [2].

`CCOC(=O)c1cc(-c2csc(COc3ccccc3Cl)n2)on1`: the inhibition is 98.1% (active) under setting [1] and 98.8% under setting [2].

Take `CCOC(=O)c1cnc2ccc(OC)cc2c1Nc1ccc2c(c1)OCCO2`: the inhibition under setting [1] was 36.6% (active) and the inhibition under setting [2] was found to be 24%.
